Assay results: PubChem BioAssay AID504599 (National Center for Advancing Translational Sciences (NCATS), 2011)
Several values for one entry are separate records, joined by “and”; a condition that tells them apart may be missing. Equal entries are not always repeated. Activity calls are given as the source filed them. The call rests on the fitted dose curve; in most records, active means well fitted inhibition curve with a large enough effect; inconclusive means small, poorly fitted or top-dose-only effect; inactive means flat fitted curve, though single readings scatter.

Assay: Quantitative high throughput screen for delayed death inhibitors of the malarial parasite plastid, 96 hour incubation.
Conditions: P. falciparum luciferase growth
Excerpt: NIH Molecular Libraries Probe Production Network [MLPCN] NIH Chemical Genomics Center [NCGC] MLPCN Grant: R21 NS059500 Assay Provider: David Fidock and Eric Ekland, Columbia University The goal of this screen is to discover new antimalarial compounds that act by inhibiting the development of the apicoplast in the malarial parasite Plasmodium falciparum. The biochemical processes that make this organelle essential for erythrocytic stage parasites are not well understood. However, antibiotics, such as azithromycin and tetracycline, which target the apicoplast translational machinery, have a potent antimalarial effect. […] We have developed a cell-based assay that measures parasite growth based on the expression of an integrated copy of a firefly luciferase reporter. To detect small molecules that cause this 'delayed death' phenotype, erythrocytes infected with the luciferase-expressing parasites were incubated with compounds for either one or two generations, corresponding to 48 and 96 hours, respectively. Compounds that inhibit parasite growth in the second generation, but not the first, should be enriched in antimalarials that target the apicoplast. Growth inhibition is detected by a decrease in luciferase activity
Four microliters of culture medium (RPMI 1640 with 0.5% w/v Albumax (GIBCO), 24 mM sodium bicarbonate and 10 ug/mL gentamycin) were dispensed by a Multi-drop Combi into white solid 1536-well plates (Grenier) and 23 nL compound was added by a pin tool. Four microliters of infected erythrocytes (2% hematocrit, 0.1% parasitemia final concentration) in culture medium were dispensed and the plates incubated for 96 hours at 37 C in 5% CO2. Two microliters of luciferase detection reagent was added and luminescence was detected by a ViewLux (PerkinElmer) reader
For `C=CCOC(=O)N(C)C[C@@H]1OCCCC[C@H](C)Oc2ccc(NC(=O)Nc3ccccc3)cc2C(=O)N([C@H](C)COC(=O)c2ccccc2)C[C@H]1C`, the Potency was 504 nM (active). In the case of `C[C@@H]1CN([C@@H](C)CO)C(=O)c2cc(NC(=O)Nc3ccccc3)ccc2O[C@@H](C)CCCCO[C@H]1CN(C)C(=O)OC(C)(C)C`, the Potency is reported as 711 nM (active). With `Cc1noc(C)c1NC(=O)Nc1ccc2c(c1)C(=O)N(C(C)C)C[C@@H](C)[C@H](CN(C)S(=O)(=O)c1ccc(F)cc1)OCCCC[C@H](C)O2` the Potency was 44.9 nM (active) and 1.42 µM (active). In the case of `C[C@@H]1CN(CCO)C(=O)c2cc(NC(=O)Nc3ccccc3)ccc2O[C@@H](C)CCCCO[C@H]1CN(C)S(=O)(=O)c1ccc(F)cc1`, the Potency is reported as 179 nM (active). For `C[C@@H]1CN([C@@H](C)CO)C(=O)c2cc(NC(=O)Nc3ccccc3)ccc2O[C@@H](C)CCCCO[C@H]1CN(C)S(=O)(=O)c1cccnc1`, the Potency was 2830 nM (active). For `C[C@@H]1CN(C)C(=O)c2cc(NC(=O)Nc3ccccc3)ccc2O[C@@H](C)CCCCO[C@@H]1CN(C)S(=O)(=O)c1ccc(F)cc1`, the Potency was 1000 nM (active). In the case of `COc1ccc(COCCN2C[C@@H](C)[C@H](CN(C)S(=O)(=O)c3ccc(F)cc3)OCCCC[C@H](C)Oc3ccc(NC(=O)Nc4ccccc4)cc3C2=O)cc1`, the Potency is reported as 71.1 nM (active). In the case of `C[C@@H]1CN([C@@H](C)CO)C(=O)c2cc(NC(=O)Nc3ccccc3)ccc2O[C@@H](C)CCCCO[C@H]1CN(C)S(=O)(=O)c1cccc(F)c1`, the Potency is reported as 7.1 nM (active). For `COCCOCOC[C@H](C)N1C[C@@H](C)[C@H](CN(C)S(=O)(=O)c2ccc(F)cc2)OCCCC[C@H](C)Oc2ccc(NC(=O)Nc3ccccc3)cc2C1=O`, the Potency was 11.3 nM (active). With `C[C@@H]1CN([C@@H](C)CO)C(=O)c2cc(NC(=O)Nc3ccccc3)ccc2O[C@@H](C)CCCCO[C@H]1CN(C)Cc1ccc(C(F)(F)F)cc1` the Potency was 711 nM (active). With `C[C@@H]1CN([C@@H](C)COC(C)(C)C)C(=O)c2cc(NC(=O)Nc3ccccc3)ccc2O[C@@H](C)CCCCO[C@H]1CN(C)S(=O)(=O)c1ccc(F)cc1` the Potency was 0.8 nM (active). For `C[C@@H]1CN(CCO[Si](C)(C)C(C)(C)C)C(=O)c2cc(NC(=O)Nc3ccccc3)ccc2O[C@@H](C)CCCCO[C@H]1CN(C)S(=O)(=O)c1ccc(F)cc1`, the Potency was 40 nM (active). With `C[C@@H]1CN([C@@H](C)CO)C(=O)c2cc(NC(=O)Nc3ccccc3)ccc2O[C@@H](C)CCCCO[C@H]1CN(C)S(=O)(=O)c1ccccc1F` the Potency was 449 nM (active). With `C[C@@H]1CCCCO[C@@H](CN(C)Cc2ccc(F)cc2)[C@H](C)CN([C@@H](C)CO)C(=O)c2cc(NC(=O)Nc3ccccc3)ccc2O1` the Potency was 2830 nM (active). With `C[C@@H]1CN([C@@H](C)CN=[N+]=[N-])C(=O)c2cc(NC(=O)Nc3ccccc3)ccc2O[C@@H](C)CCCCO[C@H]1CN(C)S(=O)(=O)c1ccc(F)cc1` the Potency was 3.6 nM (active). With `C[C@@H]1CN([C@@H](C)COC(=O)C(C)(C)C)C(=O)c2cc(NC(=O)Nc3ccccc3)ccc2O[C@@H](C)CCCCO[C@H]1CN(C)S(=O)(=O)c1ccc(F)cc1` the Potency was 5.7 nM (active). With `COc1ccc(COC[C@H](C)N2C[C@@H](C)[C@H](CN(C)Cc3ccc(OC)cc3)OCCCC[C@H](C)Oc3ccc(NC(=O)Nc4ccccc4)cc3C2=O)cc1` the Potency was 449 nM (active). With `C[C@@H]1CN([C@@H](C)CO)C(=O)c2cc(Nc3nc4ccccc4o3)ccc2O[C@@H](C)CCCCO[C@H]1CN(C)S(=O)(=O)c1ccc(F)cc1` the Potency was 1130 nM (active). For `C[C@@H]1CN([C@@H](C)COC(=O)c2ccccc2)C(=O)c2cc(NC(=O)Nc3ccccc3)ccc2O[C@@H](C)CCCCO[C@H]1CN(C)C(=O)OC(C)(C)C`, the Potency was 356 nM (active). With `C[C@@H]1CN([C@@H](C)CO)C(=O)c2cc(NC(=O)Nc3ccccc3)ccc2O[C@@H](C)C/C=C/CO[C@H]1CN(C)S(=O)(=O)c1ccc(F)cc1` the Potency was 79.8 nM (active). For `C[C@@H]1CN([C@@H](C)CO)C(=O)c2cc(NC(=O)Nc3ccccc3)ccc2O[C@@H](C)C/C=C\CO[C@H]1CN(C)S(=O)(=O)c1ccc(F)cc1`, the Potency was 252 nM (active). In the case of `CC(C)N1C[C@@H](C)[C@H](CN(C)S(=O)(=O)c2ccc(F)cc2)OCCCC[C@H](C)Oc2ccc(NC(=O)Nc3ccccc3)cc2C1=O`, the Potency is reported as 17.9 nM (active). For `C=CCOC(=O)N(C)C[C@@H]1OCCCC[C@H](C)Oc2ccc(NC(=O)Nc3ccccc3)cc2C(=O)N([C@@H](C)CO)C[C@H]1C`, the Potency was 252 nM (active). For `C[C@@H]1CN([C@@H](C)CO)C(=O)c2cc(NC(=O)Nc3ccccc3)ccc2O[C@@H](C)CCCCO[C@H]1CN(C)S(=O)(=O)c1ccc(C(F)(F)F)cc1`, the Potency was 798 nM (active). In the case of `CC(C)NC(=O)Nc1ccc2c(c1)C(=O)N([C@@H](C)CO)C[C@@H](C)[C@H](CN(C)S(=O)(=O)c1ccc(F)cc1)OCCCC[C@H](C)O2`, the Potency is reported as 449 nM (active). In the case of `C[C@@H]1CN([C@H](C)CO[Si](C)(C)C(C)(C)C)C(=O)c2cc(NC(=O)Nc3ccccc3)ccc2O[C@@H](C)CCCCO[C@H]1CN(C)S(=O)(=O)c1ccc(F)cc1`, the Potency is reported as 159 nM (active). In the case of `COCOC[C@H](C)N1C[C@@H](C)[C@H](CN(C)S(=O)(=O)c2ccc(F)cc2)OCCCC[C@H](C)Oc2ccc(NC(=O)Nc3ccccc3)cc2C1=O`, the Potency is reported as 8 nM (active). For `C[C@@H]1CN([C@@H](C)CO)C(=O)c2cc(N)ccc2O[C@@H](C)CCCCO[C@H]1CN(C)S(=O)(=O)c1ccc(F)cc1`, the Potency was 63.4 nM (active). With `C[C@@H]1CCCCO[C@H](CN(C)C(=O)Nc2ccc(F)cc2)[C@H](C)CN([C@@H](C)CO)C(=O)c2cc(NS(=O)(=O)c3ccccc3)ccc2O1` the Potency was 113 nM (active). In the case of `C=CCOC(=O)N(C)C[C@H]1OCCCC[C@H](C)Oc2ccc(NC(=O)Nc3ccccc3)cc2C(=O)N([C@@H](C)CO[Si](C)(C)C(C)(C)C)C[C@H]1C`, the Potency is reported as 126 nM (active). For `Cc1noc(C)c1NC(=O)Nc1ccc2c(c1)C(=O)N([C@@H](C)CO)C[C@@H](C)[C@H](CN(C)S(=O)(=O)c1ccc(F)cc1)OCCCC[C@H](C)O2`, the Potency was 79.8 nM (active). For `C[C@@H]1CN([C@@H](C)CO[Si](C)(C)C(C)(C)C)C(=O)c2cc(NC(=O)Nc3ccccc3)ccc2O[C@@H](C)CCCCO[C@H]1CN(C)S(=O)(=O)c1ccc(F)cc1`, the Potency was 0.6 nM (active). For `C[C@@H]1CN([C@@H](C)COC(=O)c2ccccc2)C(=O)c2cc(NC(=O)Nc3ccccc3)ccc2O[C@@H](C)CCCCO[C@H]1CN(C)S(=O)(=O)c1ccc(F)cc1`, the Potency was 44.9 nM (active).
